Measurements published in PubChem BioAssay (Tox21).
Results filed as inconclusive are left out. Calls of active or inactive are those of the source. Unless noted, calls follow the shape of the dose curve; as a rule, active = well fitted curve in the direction sought with a large enough effect in the repeat runs; inconclusive = weak or mixed curves; inactive = no such curve, though single readings can be large; an effect the other way counts as inactive or inconclusive.

What was measured:
[1] = biological target: Luciferin 4-monooxygenase (Photinus pyralis) (UniProt P08659); assay: qHTS assay to identify small molecule inhibitors of firefly luciferase (AID 1224835); also: nearly all actives have a fitted effect of over 25% in size
Sequence of Luciferin 4-monooxygenase (Photinus pyralis) (P08659 whole entry, looked up): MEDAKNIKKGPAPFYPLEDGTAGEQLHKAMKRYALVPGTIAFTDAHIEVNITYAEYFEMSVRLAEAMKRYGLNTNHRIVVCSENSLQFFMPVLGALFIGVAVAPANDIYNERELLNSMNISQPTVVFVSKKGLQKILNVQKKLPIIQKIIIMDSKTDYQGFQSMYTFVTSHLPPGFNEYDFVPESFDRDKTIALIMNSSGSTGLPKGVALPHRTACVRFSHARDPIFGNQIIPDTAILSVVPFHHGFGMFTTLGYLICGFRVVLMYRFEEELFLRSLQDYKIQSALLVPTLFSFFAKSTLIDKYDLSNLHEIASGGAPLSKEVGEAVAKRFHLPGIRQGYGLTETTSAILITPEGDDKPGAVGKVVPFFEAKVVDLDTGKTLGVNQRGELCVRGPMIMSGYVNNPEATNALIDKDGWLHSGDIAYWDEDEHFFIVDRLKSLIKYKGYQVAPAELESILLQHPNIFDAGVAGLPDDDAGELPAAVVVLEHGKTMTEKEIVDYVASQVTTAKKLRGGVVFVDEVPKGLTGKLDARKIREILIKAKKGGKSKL
How it was run: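 Quantitative HTS format; KM concentrations of both substrates. Purified P. pyralis FLuc activity quantified from luminescence images.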

[2] = qHTS assay to identify small molecule agonists of the constitutive androstane receptor (CAR) signaling pathway - cell viability counter screen (AID 1224836); also: nearly all actives have a fitted effect of over 45% in size
How it was run: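 Counter screen multiplexed with the CAR reporter readout: HepG2 cells co-transfected with hCAR and the CYP2B6-2.2kb construct receive a 15-concentration compound series and 0.75 uM PK11195 (final), then CellTiter-Fluor fluorescence is read after 23 h.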

[3] = qHTS assay to identify small molecule antagonists of the constitutive androstane receptor (CAR) signaling pathway - cell viability counter screen (AID 1224837); also: nearly all actives have a fitted effect of over 45% in size
How it was run: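 HepG2 cells stably expressing hCAR and a CYP2B6-2.2kb reporter were plated and pre-incubated 4 hr at 37 C/5% CO2, then given compounds at 15 concentrations plus 50 nM CITCO (final). After 23 hr, viability was read by CellTiter-Fluor fluorescence.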

[4] = biological target: Nuclear receptor subfamily 1 group I member 3 (Homo sapiens) (UniProt Q14994); assay: qHTS assay to identify small molecule antagonists of the constitutive androstane receptor (CAR) signaling pathway (AID 1224838); also: nearly all actives have a fitted effect of over 40% in size
Sequence of Nuclear receptor subfamily 1 group I member 3 (Homo sapiens) (Q14994 whole entry, looked up): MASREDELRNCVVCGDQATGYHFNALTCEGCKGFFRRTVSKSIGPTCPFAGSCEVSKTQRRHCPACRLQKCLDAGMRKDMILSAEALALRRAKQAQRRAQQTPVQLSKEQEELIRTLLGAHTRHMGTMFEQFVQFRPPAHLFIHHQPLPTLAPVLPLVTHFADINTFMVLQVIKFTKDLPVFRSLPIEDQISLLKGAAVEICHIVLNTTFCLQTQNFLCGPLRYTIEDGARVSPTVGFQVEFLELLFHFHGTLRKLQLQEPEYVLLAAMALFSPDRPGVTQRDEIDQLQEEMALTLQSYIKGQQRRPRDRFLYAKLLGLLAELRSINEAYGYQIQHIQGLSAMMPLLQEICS
How it was run: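 HepG2 cells stably co-transfected with hCAR and a CYP2B6-2.2kb luciferase reporter were seeded 4 h before compound addition at 15 concentrations. Cells were stimulated with 50 nM CITCO (final) for 24 h at 37 C; luciferase luminescence was then read.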

[5] = qHTS assay to identify small molecule antagonists of the estrogen related receptor signaling pathway with the pleiotropic PPARgamma coactivator (PGC) from Tox21 10K library - cell viability counter screen (AID 1224840; active = well fitted cell-killing curve with a large enough effect in the repeat runs, not every such curve was filed as active; also: nearly all actives have a fitted effect of over 40% in size)
How it was run: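 PGC/ERR cells were seeded at 2,000 cells/well and left 6 hours at 37 C/5% CO2 before pin-tool addition of compounds in DMSO. After 17.5 hours at 37 C, CellTiter-Fluor was added and fluorescence read 30 minutes later.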

[6] = biological target: Thyrotropin receptor (Homo sapiens) (UniProt P16473); assay: qHTS assay to identify small molecule agonists of the thyroid stimulating hormone receptor (TSHR) signaling pathway (AID 1224843; calls by dose curve; also: nearly all actives have a fitted effect of over 45% in size)
Sequence of Thyrotropin receptor (Homo sapiens) (P16473 whole entry, looked up): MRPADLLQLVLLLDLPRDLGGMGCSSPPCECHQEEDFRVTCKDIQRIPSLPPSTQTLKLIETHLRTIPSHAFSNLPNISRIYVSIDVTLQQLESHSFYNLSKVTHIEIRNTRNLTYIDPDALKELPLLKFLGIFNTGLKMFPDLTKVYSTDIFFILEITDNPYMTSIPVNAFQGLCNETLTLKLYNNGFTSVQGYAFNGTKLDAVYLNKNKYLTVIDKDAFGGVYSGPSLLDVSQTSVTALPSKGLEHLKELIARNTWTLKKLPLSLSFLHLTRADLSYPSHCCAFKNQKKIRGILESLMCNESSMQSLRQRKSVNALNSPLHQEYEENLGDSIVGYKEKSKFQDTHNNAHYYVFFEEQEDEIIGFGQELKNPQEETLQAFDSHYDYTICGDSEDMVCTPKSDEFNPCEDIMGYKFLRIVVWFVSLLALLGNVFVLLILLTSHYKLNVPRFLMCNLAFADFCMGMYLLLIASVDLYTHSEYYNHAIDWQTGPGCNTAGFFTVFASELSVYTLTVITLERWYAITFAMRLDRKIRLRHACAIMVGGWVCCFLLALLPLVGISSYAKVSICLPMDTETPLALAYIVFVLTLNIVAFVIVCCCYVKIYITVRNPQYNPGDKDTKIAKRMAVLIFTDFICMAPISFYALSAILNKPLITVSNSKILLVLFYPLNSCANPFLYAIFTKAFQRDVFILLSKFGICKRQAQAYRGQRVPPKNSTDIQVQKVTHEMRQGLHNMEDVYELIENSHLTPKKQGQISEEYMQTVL
How it was run: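 Cell line HEK293 with TSHR; density 800/well. Exposure 30 min RT. Readout HTRF cAMP (cAMP-d2/anti-cAMP-cryptate), 1 h RT before reading.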

[7] = qHTS assay to identify small molecule agonists of the hypoxia (HIF-1) signaling pathway - cell viability counter screen (AID 1224844; calls by dose curve; also: nearly all actives have a fitted effect of over 50% in size)
How it was run: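 HRE-bla ME-180 cells in medium with 0.5% dialyzed FBS were preincubated 5 hrs at 37C, exposed to compounds for 17 hrs, then viability was read as CellTiter-Glo luminescence after 30 min at room temperature, in the reporter wells.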

[8] = qHTS assay to identify small molecule agonists of H2AX (AID 1224845; active = well fitted activation curve with a large enough effect in the signal ratio in the repeat runs, not every such curve was filed as active; the % refers to the signal ratio)
How it was run: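 Wild-type CHO-K1 cells plated overnight, then exposed 3 hr at 37C to compounds at 15 concentrations (0.76% DMSO). Lysed, then HTRF anti-pH2AX(S139)-cryptate/anti-H2AX-d2 detection after 24 hr at room temperature; emissions 665 and 620 nm.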

[9] = qHTS assay to identify small molecule agonists of the hypoxia (HIF-1) signaling pathway (AID 1224846; active = well fitted activation curve with a large enough effect in the signal ratio in the repeat runs, not every such curve was filed as active; the % refers to the signal ratio)
How it was run: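 HRE-bla ME-180 cells (beta-lactamase reporter under hypoxia response element) were plated at 2,000 cells/well in medium with 0.5% dialyzed FBS, rested 5 hrs, then given compounds in DMSO for 17 hrs at 37C, 5% CO2. Reporter induction was read with CCF4-AM FRET substrate.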

[10] = qHTS assay to identify small molecule agonists of H2AX - cell viability counter screen (AID 1224847; calls by dose curve; also: top concentration of the series differs between compounds; nearly all actives have a fitted effect of over 30% in size)
How it was run: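 We seed wild-type CHO-K1 cells overnight, treat them for 3 hr at 37C with compounds in 15-concentration series, and quantify remaining viability by CellTiter-Glo luminescence.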

[11] = qHTS RealTime-Glo MT Cell Viability Assay in HepG2 cells - 24 hour (AID 1224867); also: nearly all actives have a fitted effect of over 50% in size
How it was run: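 Luminescence read-out: viable HepG2 cells reduce a prosubstrate to a NanoLuc substrate, giving a signal proportional to live cell number. Reads taken at 0, 8, 16, 24, 32 and 40 h of compound exposure at 37 C.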

[12] = qHTS RealTime-Glo MT Cell Viability Assay in HEK293 cells - 32 hour (AID 1224868); also: top concentration of the series differs between compounds; nearly all actives have a fitted effect of over 50% in size
How it was run: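 Nonlytic real-time viability readout: viable cells convert prosubstrate to NanoLuc substrate, giving luminescence proportional to live cell number. HEK293, 600 cells/well, compound added after 5 h, continuous culture at 37 C.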

[13] = A CellTox Green Cytotoxicity Assay to monitor cytotoxicity in HEK293 cells - 0 hour (AID 1224869); also: nearly all actives have a fitted effect of over 50% in size
How it was run: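 HEK293 cells premixed with CellTox Green dye were seeded at 600 cells/well and left 5 h at 37 C/5% CO2 before pin transfer of 23 nL compound in DMSO. Fluorescence from dye bound to dead-cell DNA was read during 40 h treatment.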

[14] = qHTS RealTime-Glo MT Cell Viability Assay in HepG2 cells - 40 hour (AID 1224870); also: nearly all actives have a fitted effect of over 50% in size
How it was run: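 HepG2 cells mixed with RealTime-Glo MT reagents (NanoLuc plus cell-permeant prosubstrate) were seeded at 600 cells/well, incubated 5 h at 37 C/5% CO2, then pinned with compounds in DMSO; nonlytic luminescence tracked viability during 40 h treatment.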

[15] = biological target: Nuclear receptor subfamily 1 group I member 3 (Homo sapiens) (UniProt Q14994); assay: qHTS assay to identify small molecule agonists of the constitutive androstane receptor (CAR) signaling pathway (AID 1224839); also: nearly all actives have a fitted effect of over 15% in size
How it was run: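 A 15-concentration quantitative screen uses HepG2 cells co-transfected stably with human CAR and CYP2B6-2.2kb reporter. Treatment lasts 24 h with 0.75 uM PK11195 final present; ONE-Glo luminescence is the signal.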

[16] = qHTS assay to identify small molecule antagonists of the estrogen related receptor signaling pathway with the pleiotropic PPARgamma coactivator (PGC) from Tox21 10K library (AID 1224841; call rule not given here)
How it was run: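 PGC/ERR reporter cells were seeded at 2,000 cells/well and held 6 hours at 37 C/5% CO2 before pin-tool addition of compounds in DMSO. After 18 hours at 37 C, One-Glo was added and luminescence read after 30 minutes at room temperature.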

[17] = qHTS assay to identify small molecule agonists of the estrogen related receptor signaling pathway with the pleiotropic PPARgamma coactivator (PGC) from Tox21 10K library (AID 1224842); also: nearly all actives have a fitted effect of over 15% in size
How it was run: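 PGC/ERR reporter cells (NTP line) were seeded 2,000 per well, rested 6 h at 37 C/5% CO2, then pin-dosed with compounds in DMSO for 18 h at 37 C; luciferase read by One-Glo luminescence after 30 min at room temperature.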

[18] = qHTS assay to identify small molecule antagonists of the estrogen related receptor (ERR) signaling pathway from Tox21 library (AID 1224848); also: nearly all actives have a fitted effect of over 50% in size
How it was run: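 Screening used an ERR reporter line supplied by NTP, exposed for 18 h at 37 C to library compounds delivered in DMSO. Signal was luciferase luminescence developed with ONE-Glo at room temperature for 30 min.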

[19] = qHTS assay to identify small molecule agonists of the estrogen related receptor (ERR) signaling pathway from Tox21 library (AID 1224849; calls by dose curve; also: nearly all actives have a fitted effect of over 15% in size); conditions: ERR reporter cell line, ONE-Glo luciferase, 18 h; at 92.4 µM (top of the series) unless noted
How it was run: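 ERR reporter cell line (NTP) seeded, rested 6 h at 37 C/5% CO2, then pinned with Tox21 compounds in DMSO. After 18 h at 37 C, ONE-Glo luciferase luminescence was read following 30 min at room temperature.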
% is scaled to controls: 0 for no effect and ±100 for the full control effect.

OC[C@]1(O)OC[C@@H](O)[C@H](O)[C@@H]1O
inactive: Potency [1] | Potency [2] | Potency [3] | Potency [4] | Potency [5] | Potency [6] | Potency [7] | outcome [8] | outcome [9] | Potency [10] | Potency [11] | Potency [12] | Potency [13] | Potency [14]

C=C[Si](OC(=C)C)(OC(=C)C)OC(=C)C
inactive: Potency [1] | Potency [2] | Potency [3] | Potency [4] | Potency [15] | Potency [16] | outcome [17] | Potency [7] | outcome [8] | outcome [9] | Potency [10] | Potency [18] | activity change, positive = activation [19] -0.275% | Potency [11] | Potency [12] | Potency [13] | Potency [14]

CCCCC/C=C\CCC=O
inactive: Potency [2] | Potency [3] | Potency [4] | Potency [15] | Potency [5] | Potency [6] | Potency [7] | outcome [8] | Potency [10] | Potency [11] | Potency [12] | Potency [14]

Nc1c2c(nc3ccccc13)CCCC2O (stereo unspecified)
inactive: Potency [1] | Potency [2] | Potency [3] | Potency [4] | Potency [5] | Potency [16] | outcome [17] | Potency [7] | outcome [8] | Potency [10] | Potency [18] | activity change, positive = activation [19] 0.138% [at 42.5 µM] | Potency [11] | Potency [12] | Potency [13] | Potency [14]

O=C1CC2CC1C1CCCC21 (stereo unspecified)
inactive: Potency [1] | Potency [2] | Potency [3] | Potency [4] | Potency [15] | Potency [16] | outcome [17] | Potency [6] | Potency [7] | outcome [8] | outcome [9] | Potency [10] | Potency [18] | activity change, positive = activation [19] -0.257% | Potency [11] | Potency [12] | Potency [14]

Cn1c(N)c(N=O)c(=O)n(C)c1=O
inactive: Potency [1] | Potency [2] | Potency [3] | Potency [4] | Potency [5] | Potency [16] | outcome [17] | Potency [7] | outcome [9] | Potency [10] | Potency [18] | activity change, positive = activation [19] -7.21% | Potency [11] | Potency [12] | Potency [14]

CCS(=O)(=O)c1ccc(OC)c(C(=O)OC)c1
inactive: Potency [1] | Potency [2] | Potency [3] | Potency [4] | Potency [15] | Potency [16] | outcome [17] | Potency [7] | outcome [8] | outcome [9] | Potency [10] | Potency [18] | activity change, positive = activation [19] 4.43% [at 42.5 µM] | Potency [11] | Potency [12] | Potency [14]

NCCCNCCSP(=O)(O)O
inactive: activity change, negative = inhibition [1] 0.729% [at 10.5 µM] | viability change, negative = cytotoxic [2] 10.5% [at 8.39 µM] | activity change, negative = cytotoxicity [3] 2.76% [at 8.39 µM] | activity, negative = inhibition [4] -1.02% [at 8.39 µM] | activation [15] -1.23% [at 8.39 µM] | viability change, negative = cytotoxic [5] 11.6% [at 8.39 µM] | activation [6] 0.0403% [at 8.39 µM] | activity change, negative = cytotoxicity [7] 6.46% [at 6.97 µM] | activation (H2AX phosphorylation) [8] -3.9% [at 14 µM] | activity change, negative = cytotoxicity [10] -5.36% [at 14 µM] | activity change, negative = cytotoxicity [11] 1.03% [at 6.97 µM] | activity change, negative = cytotoxic [12] 3.62% [at 6.97 µM] | cytotoxicity [13] -8.49% [at 6.97 µM] | activity change, negative = cytotoxic [14] 0.256% [at 6.97 µM]
